{"source": "the supplement of paper PMC10849652", "note": "Targets with a hit are over-represented here; the source holds about 7,900 in all. About 0.6% of all pairs of compound and target were hits. Values without a mark were called inactive."}
{"compound": "COc1cc2nc(-c3cc(F)ccc3O)nc(N[C@@H]3CNC[C@H]3C(C)(C)O)c2cc1OC", "test": "log2 fold change, soluble protein after heating vs DMSO (PISA); higher = thermal stabilisation; K562 cells, 10 uM, 30 min; active = over 0.2 and 3.5 SD of the protein, either way, in both replicates (recomputed)", "method_in_brief": "(§1)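 K562 cells (2×10^6 cells/mL) were treated with 10 μM compound for 30 min, and aliquots were heated for 3 min over 48°C-58°C. Pooled aliquots were extracted in PBS with 0.5% NP-40 at 4°C, and the supernatant after 21,000xg for 90 min was measured by TMTpro 16plex LC-MS/MS with channel sums equalised. Reported thermal stability, relative to control samples and from duplicates, is a log2 fold change.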"}
{"target": "SNX2 isoform 2 (UniProt O60749)", "log2 fold change": 0.462}
{"target": "SMPD4 isoform 2 (UniProt Q9NXE4)", "log2 fold change": -0.308}
{"target": "SLC8B1 (UniProt Q6J4K2)", "log2 fold change": 0.132}
{"target": "SNRK (UniProt Q9NRH2)", "log2 fold change": "0.84 (active)"}
{"target": "SLC9A6 isoform 3 (UniProt Q92581)", "log2 fold change": 0.055}
{"target": "TAOK2 (UniProt Q9UL54)", "sequence (Q9UL54 whole entry, looked up)": "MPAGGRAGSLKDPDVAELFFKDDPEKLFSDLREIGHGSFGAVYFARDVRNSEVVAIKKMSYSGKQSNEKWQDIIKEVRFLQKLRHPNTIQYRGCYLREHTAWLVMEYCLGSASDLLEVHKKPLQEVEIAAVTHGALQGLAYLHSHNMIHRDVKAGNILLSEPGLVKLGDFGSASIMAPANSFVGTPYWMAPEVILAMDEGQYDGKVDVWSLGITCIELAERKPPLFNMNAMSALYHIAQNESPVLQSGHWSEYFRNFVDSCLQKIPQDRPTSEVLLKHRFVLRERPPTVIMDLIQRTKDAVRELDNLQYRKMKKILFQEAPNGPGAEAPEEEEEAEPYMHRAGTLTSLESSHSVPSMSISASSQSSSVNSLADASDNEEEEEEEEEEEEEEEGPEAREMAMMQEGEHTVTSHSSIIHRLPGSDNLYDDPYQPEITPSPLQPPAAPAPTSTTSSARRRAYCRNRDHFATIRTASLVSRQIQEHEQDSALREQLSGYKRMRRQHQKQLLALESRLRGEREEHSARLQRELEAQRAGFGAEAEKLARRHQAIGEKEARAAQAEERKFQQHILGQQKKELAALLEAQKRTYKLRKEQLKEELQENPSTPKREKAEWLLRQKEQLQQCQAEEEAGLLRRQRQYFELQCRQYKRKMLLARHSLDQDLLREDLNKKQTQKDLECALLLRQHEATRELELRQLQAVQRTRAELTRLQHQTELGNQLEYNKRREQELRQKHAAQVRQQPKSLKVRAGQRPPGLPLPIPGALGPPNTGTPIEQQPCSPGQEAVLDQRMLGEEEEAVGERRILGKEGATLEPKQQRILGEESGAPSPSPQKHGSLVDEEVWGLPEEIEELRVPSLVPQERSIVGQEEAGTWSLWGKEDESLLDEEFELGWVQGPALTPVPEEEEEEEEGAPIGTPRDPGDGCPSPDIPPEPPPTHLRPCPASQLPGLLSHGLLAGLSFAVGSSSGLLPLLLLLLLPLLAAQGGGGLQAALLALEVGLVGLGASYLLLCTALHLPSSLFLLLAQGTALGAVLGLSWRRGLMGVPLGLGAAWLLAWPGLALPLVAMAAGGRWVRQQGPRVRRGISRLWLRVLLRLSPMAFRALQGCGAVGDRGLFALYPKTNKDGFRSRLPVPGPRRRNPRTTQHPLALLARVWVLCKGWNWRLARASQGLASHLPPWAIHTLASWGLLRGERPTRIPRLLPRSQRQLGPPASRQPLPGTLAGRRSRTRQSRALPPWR", "log2 fold change": -0.02}
{"target": "SRCAP (UniProt Q6ZRS2)", "log2 fold change": -0.067}
{"target": "TENT5C (UniProt Q5VWP2)", "log2 fold change": 0.075}
{"target": "TBP (UniProt P20226)", "log2 fold change": 0.072}
{"target": "SYK (UniProt P43405)", "log2 fold change": 0.204}
{"target": "TIMM10B (UniProt Q9Y5J6)", "sequence (Q9Y5J6 whole entry, looked up)": "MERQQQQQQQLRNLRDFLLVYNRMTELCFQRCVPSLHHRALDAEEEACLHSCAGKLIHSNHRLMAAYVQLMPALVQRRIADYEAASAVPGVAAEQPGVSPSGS", "log2 fold change": 0.048}
{"target": "SLC35F6 (UniProt Q8N357)", "log2 fold change": 0.033}
{"target": "TEX30 (UniProt Q5JUR7)", "sequence (Q5JUR7 whole entry, looked up)": "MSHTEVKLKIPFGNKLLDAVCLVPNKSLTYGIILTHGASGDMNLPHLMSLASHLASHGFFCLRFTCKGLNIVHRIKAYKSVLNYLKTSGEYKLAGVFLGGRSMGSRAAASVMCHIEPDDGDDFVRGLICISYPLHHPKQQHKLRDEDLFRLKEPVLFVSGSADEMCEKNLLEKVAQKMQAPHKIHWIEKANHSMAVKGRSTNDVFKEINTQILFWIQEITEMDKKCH", "log2 fold change": 0.07}
{"target": "TM7SF2 (UniProt O76062)", "log2 fold change": -0.143}
{"target": "SMIM20 isoform 2 (UniProt Q8N5G0)", "sequence (Q8N5G0 whole entry, looked up)": "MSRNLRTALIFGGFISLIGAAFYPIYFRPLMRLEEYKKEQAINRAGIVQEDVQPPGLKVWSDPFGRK", "log2 fold change": 0.024}
{"target": "TMBIM1 (UniProt Q969X1)", "log2 fold change": -0.254}
{"target": "TACC2 (UniProt O95359)", "sequence (O95359 whole entry, looked up)": "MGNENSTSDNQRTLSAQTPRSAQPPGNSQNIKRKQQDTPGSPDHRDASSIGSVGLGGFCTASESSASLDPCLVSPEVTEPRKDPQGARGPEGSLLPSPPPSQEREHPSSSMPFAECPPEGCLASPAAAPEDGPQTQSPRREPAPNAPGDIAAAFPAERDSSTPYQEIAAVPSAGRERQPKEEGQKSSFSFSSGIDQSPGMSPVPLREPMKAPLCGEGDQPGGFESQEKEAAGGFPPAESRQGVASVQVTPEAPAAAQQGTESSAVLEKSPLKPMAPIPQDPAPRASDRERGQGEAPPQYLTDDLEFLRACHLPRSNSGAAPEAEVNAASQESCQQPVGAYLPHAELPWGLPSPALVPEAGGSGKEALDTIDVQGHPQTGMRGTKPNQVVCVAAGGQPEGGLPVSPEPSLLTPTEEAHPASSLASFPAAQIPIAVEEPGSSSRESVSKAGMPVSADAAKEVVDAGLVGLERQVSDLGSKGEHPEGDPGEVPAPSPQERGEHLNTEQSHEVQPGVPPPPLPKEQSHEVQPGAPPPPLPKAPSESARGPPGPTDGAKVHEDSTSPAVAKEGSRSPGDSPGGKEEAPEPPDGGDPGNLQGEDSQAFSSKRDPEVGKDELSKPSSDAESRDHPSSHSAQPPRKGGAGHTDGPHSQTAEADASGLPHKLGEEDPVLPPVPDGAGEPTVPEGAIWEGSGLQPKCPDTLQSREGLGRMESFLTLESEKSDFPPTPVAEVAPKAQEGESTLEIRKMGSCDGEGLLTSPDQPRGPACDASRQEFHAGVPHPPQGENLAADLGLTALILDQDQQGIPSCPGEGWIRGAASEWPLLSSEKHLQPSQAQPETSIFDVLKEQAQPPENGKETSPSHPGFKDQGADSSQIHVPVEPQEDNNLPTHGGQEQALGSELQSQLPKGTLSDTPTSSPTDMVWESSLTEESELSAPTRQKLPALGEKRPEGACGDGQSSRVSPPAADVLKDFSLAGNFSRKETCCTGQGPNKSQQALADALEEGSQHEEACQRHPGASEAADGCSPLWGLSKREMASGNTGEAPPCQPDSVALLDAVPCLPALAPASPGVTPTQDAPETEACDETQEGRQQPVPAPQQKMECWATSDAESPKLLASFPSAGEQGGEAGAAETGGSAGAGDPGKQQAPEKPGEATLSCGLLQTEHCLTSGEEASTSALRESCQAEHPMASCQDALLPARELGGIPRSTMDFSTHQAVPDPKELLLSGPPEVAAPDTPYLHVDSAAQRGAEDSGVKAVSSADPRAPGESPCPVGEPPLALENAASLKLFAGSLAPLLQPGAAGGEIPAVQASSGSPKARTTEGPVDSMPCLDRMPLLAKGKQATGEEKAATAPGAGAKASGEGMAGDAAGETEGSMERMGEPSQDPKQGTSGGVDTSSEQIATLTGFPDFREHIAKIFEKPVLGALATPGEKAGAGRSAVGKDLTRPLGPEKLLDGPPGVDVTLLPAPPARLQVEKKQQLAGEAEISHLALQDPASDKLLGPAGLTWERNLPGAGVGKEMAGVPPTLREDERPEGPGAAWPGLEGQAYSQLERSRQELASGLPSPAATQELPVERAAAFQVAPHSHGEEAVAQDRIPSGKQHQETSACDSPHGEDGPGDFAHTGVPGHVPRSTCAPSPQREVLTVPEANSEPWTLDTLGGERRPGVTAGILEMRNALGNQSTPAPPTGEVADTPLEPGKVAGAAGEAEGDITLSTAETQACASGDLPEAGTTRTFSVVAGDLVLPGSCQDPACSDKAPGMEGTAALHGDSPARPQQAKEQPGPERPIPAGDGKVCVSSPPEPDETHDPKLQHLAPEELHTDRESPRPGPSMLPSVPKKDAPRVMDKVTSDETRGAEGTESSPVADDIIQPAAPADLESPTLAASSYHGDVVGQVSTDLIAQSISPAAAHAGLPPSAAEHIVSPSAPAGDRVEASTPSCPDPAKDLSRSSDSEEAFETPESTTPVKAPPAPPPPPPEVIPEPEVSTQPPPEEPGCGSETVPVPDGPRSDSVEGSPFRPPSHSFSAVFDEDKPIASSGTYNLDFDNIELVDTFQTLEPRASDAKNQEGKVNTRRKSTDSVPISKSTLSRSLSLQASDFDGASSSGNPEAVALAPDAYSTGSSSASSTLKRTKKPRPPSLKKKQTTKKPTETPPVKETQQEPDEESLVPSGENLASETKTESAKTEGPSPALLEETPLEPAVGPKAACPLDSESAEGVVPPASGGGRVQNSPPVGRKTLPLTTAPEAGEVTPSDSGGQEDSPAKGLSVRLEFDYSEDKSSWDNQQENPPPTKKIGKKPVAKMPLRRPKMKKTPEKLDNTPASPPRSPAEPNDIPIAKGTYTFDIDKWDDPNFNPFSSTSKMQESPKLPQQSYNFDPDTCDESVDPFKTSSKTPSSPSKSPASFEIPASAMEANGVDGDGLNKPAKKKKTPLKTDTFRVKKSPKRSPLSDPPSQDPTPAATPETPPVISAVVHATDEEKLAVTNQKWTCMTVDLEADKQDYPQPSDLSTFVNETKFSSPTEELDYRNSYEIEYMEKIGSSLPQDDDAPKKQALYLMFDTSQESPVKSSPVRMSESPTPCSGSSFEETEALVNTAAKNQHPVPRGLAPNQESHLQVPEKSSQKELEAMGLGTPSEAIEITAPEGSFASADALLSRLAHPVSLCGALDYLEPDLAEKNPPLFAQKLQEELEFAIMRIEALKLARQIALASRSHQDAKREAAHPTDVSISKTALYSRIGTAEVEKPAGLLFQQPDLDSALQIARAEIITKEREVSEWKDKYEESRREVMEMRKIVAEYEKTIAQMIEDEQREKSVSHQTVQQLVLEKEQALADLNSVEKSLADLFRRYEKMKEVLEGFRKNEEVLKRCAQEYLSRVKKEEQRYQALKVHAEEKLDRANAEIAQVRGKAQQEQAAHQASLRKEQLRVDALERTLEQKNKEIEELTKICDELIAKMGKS", "log2 fold change": 0.01}
{"target": "TK1 (UniProt K7ERV3)", "log2 fold change": -0.107}
{"target": "SSBP4 (UniProt Q9BWG4)", "sequence (Q9BWG4 whole entry, looked up)": "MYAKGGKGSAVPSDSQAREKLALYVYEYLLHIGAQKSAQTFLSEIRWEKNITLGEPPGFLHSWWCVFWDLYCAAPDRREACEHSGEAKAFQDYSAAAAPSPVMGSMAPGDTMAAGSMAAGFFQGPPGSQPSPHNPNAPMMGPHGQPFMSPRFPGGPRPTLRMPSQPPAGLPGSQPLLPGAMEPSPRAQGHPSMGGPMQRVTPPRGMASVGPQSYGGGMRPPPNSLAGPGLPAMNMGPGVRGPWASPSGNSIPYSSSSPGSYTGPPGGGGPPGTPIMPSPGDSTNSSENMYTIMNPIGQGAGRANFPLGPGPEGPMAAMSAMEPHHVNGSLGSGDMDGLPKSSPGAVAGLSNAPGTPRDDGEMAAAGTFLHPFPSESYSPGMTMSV", "log2 fold change": 0.076}
{"target": "TAF6L (UniProt Q9Y6J9)", "log2 fold change": 0.166}
{"compound": "COc1cc2ncnc(Nc3ccc(F)c(Cl)c3)c2cc1OCCCN1CCOCC1 [gefitinib]", "test": "log2 fold change, soluble protein after heating vs DMSO (PISA); higher = thermal stabilisation; K562 cells, 10 uM, 30 min; active = over 0.2 and 3.5 SD of the protein, either way, in both replicates (recomputed)", "method_in_brief": "as §1"}
{"target": "SLC35B1 isoform 2 (UniProt P78383)", "log2 fold change": -0.022}
{"target": "TC2N (UniProt Q8N9U0)", "log2 fold change": -0.066}
{"target": "SPIRE1 (UniProt Q08AE8)", "log2 fold change": -0.013}
{"target": "TAOK2 (UniProt Q9UL54)", "log2 fold change": -0.095}
{"target": "SRCAP (UniProt Q6ZRS2)", "log2 fold change": 0.198}
{"target": "TENT5C (UniProt Q5VWP2)", "log2 fold change": 0.002}
{"target": "THAP9 (UniProt Q9H5L6)", "log2 fold change": -0.142}
{"target": "TBP (UniProt P20226)", "log2 fold change": 0.044}
{"target": "TCOF1 isoform 6 (UniProt Q13428)", "log2 fold change": 0.028}
{"target": "SLC35B4 (UniProt Q969S0)", "log2 fold change": 0.149}
{"target": "TIMM10B (UniProt Q9Y5J6)", "log2 fold change": 0.022}
{"target": "SLC35F6 (UniProt Q8N357)", "log2 fold change": 0}
{"target": "TEX30 (UniProt Q5JUR7)", "log2 fold change": -0.079}
{"target": "TM7SF2 (UniProt O76062)", "log2 fold change": 0.059}
{"target": "SMIM20 isoform 2 (UniProt Q8N5G0)", "log2 fold change": 0.057}
{"target": "TMBIM1 (UniProt Q969X1)", "log2 fold change": -0.004}
{"target": "TACC2 (UniProt O95359)", "log2 fold change": -0.027}
{"target": "TK1 (UniProt K7ERV3)", "log2 fold change": 0.026}
{"target": "SSBP4 (UniProt Q9BWG4)", "log2 fold change": -0.001}
{"target": "TAF6L (UniProt Q9Y6J9)", "log2 fold change": 0.054}
{"compound": "COc1cccc2cc(-c3nc([C@H]4CC[C@H](C(=O)O)CC4)n4ncnc(N)c34)[nH]c12", "test": "log2 fold change, soluble protein after heating vs DMSO (PISA); higher = thermal stabilisation; K562 cells, 10 uM, 30 min; active = over 0.2 and 3.5 SD of the protein, either way, in both replicates (recomputed)", "method_in_brief": "as §1"}
{"target": "SLC35B1 isoform 2 (UniProt P78383)", "log2 fold change": 0.129}
{"target": "SMPD4 isoform 2 (UniProt Q9NXE4)", "log2 fold change": 0.003}
{"target": "TC2N (UniProt Q8N9U0)", "log2 fold change": 0.127}
{"target": "SPIRE1 (UniProt Q08AE8)", "log2 fold change": 0.049}
{"target": "SSB (UniProt E7ERC4)", "log2 fold change": -0.37}
{"target": "TAOK2 (UniProt Q9UL54)", "log2 fold change": 0.003}
{"target": "SRCAP (UniProt Q6ZRS2)", "log2 fold change": 0.062}
{"target": "TENT5C (UniProt Q5VWP2)", "log2 fold change": -0.021}
{"target": "TBC1D2 (UniProt Q9BYX2)", "log2 fold change": -0.211}
{"target": "THAP9 (UniProt Q9H5L6)", "log2 fold change": 0.011}
{"target": "TBP (UniProt P20226)", "log2 fold change": 0.081}
{"target": "SREBF1 isoform 4 (UniProt P36956)", "log2 fold change": 0.098}
{"target": "TCOF1 isoform 6 (UniProt Q13428)", "log2 fold change": -0.105}
{"target": "SLC35B4 (UniProt Q969S0)", "log2 fold change": 0.076}
{"target": "TIMM10B (UniProt Q9Y5J6)", "log2 fold change": 0.143}
{"target": "SLC35F6 (UniProt Q8N357)", "log2 fold change": 0.037}
{"target": "TEX30 (UniProt Q5JUR7)", "log2 fold change": 0.031}
{"target": "SSBP4 (UniProt U3KPY3)", "log2 fold change": 0.212}
{"target": "SMIM20 isoform 2 (UniProt Q8N5G0)", "log2 fold change": 0.091}
{"target": "TMBIM1 (UniProt Q969X1)", "log2 fold change": 0.088}
{"target": "TACC2 (UniProt O95359)", "log2 fold change": 0.011}
{"target": "TK1 (UniProt K7ERV3)", "log2 fold change": 0}
{"target": "SSBP4 (UniProt Q9BWG4)", "log2 fold change": 0.029}
{"target": "TAF6L (UniProt Q9Y6J9)", "log2 fold change": 0.038}
{"compound": "CS(=O)(=O)CCNCc1ccc(-c2ccc3ncnc(Nc4ccc(OCc5cccc(F)c5)c(Cl)c4)c3c2)o1 [lapatinib]", "test": "log2 fold change, soluble protein after heating vs DMSO (PISA); higher = thermal stabilisation; K562 cells, 10 uM, 30 min; active = over 0.2 and 3.5 SD of the protein, either way, in both replicates (recomputed)", "method_in_brief": "as §1"}
{"target": "SNX2 isoform 2 (UniProt O60749)", "log2 fold change": 0.041}
{"target": "SMPD4 isoform 2 (UniProt Q9NXE4)", "log2 fold change": 0.131}
{"target": "SLC8B1 (UniProt Q6J4K2)", "log2 fold change": 0.066}
{"target": "SNRK (UniProt Q9NRH2)", "log2 fold change": 0.016}
{"target": "SLC9A6 isoform 3 (UniProt Q92581)", "log2 fold change": -0.072}
{"target": "TAOK2 (UniProt Q9UL54)", "log2 fold change": 0.022}
{"target": "SRCAP (UniProt Q6ZRS2)", "log2 fold change": 0.049}
{"target": "TENT5C (UniProt Q5VWP2)", "log2 fold change": -0.092}
{"target": "TBP (UniProt P20226)", "log2 fold change": 0.023}
{"target": "SYK (UniProt P43405)", "log2 fold change": 0.06}
{"target": "TIMM10B (UniProt Q9Y5J6)", "log2 fold change": -0.248}
{"target": "SLC35F6 (UniProt Q8N357)", "log2 fold change": -0.076}
{"target": "TEX30 (UniProt Q5JUR7)", "log2 fold change": -0.029}
{"target": "TM7SF2 (UniProt O76062)", "log2 fold change": 0}
{"target": "SMIM20 isoform 2 (UniProt Q8N5G0)", "log2 fold change": -0.044}
{"target": "TMBIM1 (UniProt Q969X1)", "log2 fold change": 0.172}
{"target": "TACC2 (UniProt O95359)", "log2 fold change": 0.011}
{"target": "TK1 (UniProt K7ERV3)", "log2 fold change": -0.107}
{"target": "SSBP4 (UniProt Q9BWG4)", "log2 fold change": -0.145}
{"target": "TAF6L (UniProt Q9Y6J9)", "log2 fold change": -0.133}
